RORgamma inh = qHTS for inhibitors of ROR gamma transcriptional activity; 310,000 compounds, 5.4% hits; Nuclear receptor ROR-gamma (Mus musculus), P51450; Drosophila S2 Gal4-RORgamma UAS-luciferase reporter, 20 h; Potency, µM (series often up to 53.6 µM), without a hit: at the highest dose activity change, negative = inhibition, usual class: inhibitors; note: potency is the fitted concentration of half-maximal effect; nearly all actives have a fitted effect of over 60% in size
Target sequence (P51450 whole entry, looked up, the tested form may be a part): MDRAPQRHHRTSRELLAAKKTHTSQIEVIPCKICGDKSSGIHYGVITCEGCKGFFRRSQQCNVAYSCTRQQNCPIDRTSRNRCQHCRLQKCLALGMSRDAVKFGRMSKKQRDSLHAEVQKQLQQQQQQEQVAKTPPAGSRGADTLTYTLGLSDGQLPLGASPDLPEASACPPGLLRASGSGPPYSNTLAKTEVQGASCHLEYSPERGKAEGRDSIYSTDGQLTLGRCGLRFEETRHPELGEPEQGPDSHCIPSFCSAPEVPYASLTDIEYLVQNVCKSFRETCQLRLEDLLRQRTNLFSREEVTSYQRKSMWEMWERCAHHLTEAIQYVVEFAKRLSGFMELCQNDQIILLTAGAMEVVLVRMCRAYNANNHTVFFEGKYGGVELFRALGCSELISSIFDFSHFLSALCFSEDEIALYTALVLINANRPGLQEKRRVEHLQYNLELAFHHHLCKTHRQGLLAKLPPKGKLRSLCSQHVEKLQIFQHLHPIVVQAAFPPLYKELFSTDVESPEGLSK
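Stable Schneider cell line, Gal4 DNA-binding domain fused to ROR gamma, UAS-luciferase. Cmpd 1 hr RT → CuSO4 700 uM final → 20 hr RT → luciferase reagent 10 min → luminescence.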
DT40 TDP1 no CPT = qHTS for Inhibitors of human tyrosyl-DNA phosphodiesterase 1 (TDP1): qHTS in cells in absence of CPT. DT40 Tdp1-/- hTDP1 cells, no CPT, ATP luminescence, 48 h. Potency, µM (titrated, usually from 46.2 µM), inactives show at the highest dose activity change, negative = growth inhibition, usual class: inhibitors. 420,000 compounds, 15% hits; note: potency is the fitted concentration of half-maximal effect; nearly all actives have a fitted effect of over 55% in size
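Stably hTDP1-transfected Tdp1-null chicken DT40 cells were treated with library compounds minus camptothecin and grown for at least 48 hr at 37 °C, after which cellular ATP was quantified by luminescence.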
IL-1B inflam inh = qHTS for Inhibitors of Inflammasome Signaling: IL-1-beta AlphaLISA Primary Screen. THP-1 LPS/ATP IL-1B secretion, AlphaLISA, 16 h; hits give low values. AID 743279, 2014. activity change, % at 57.5 µM. 360,000 compounds, 4.7% hits; in the data active = activity change below about -50%; inconclusive = mostly about -30% to -49%
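Secreted IL-1B measured by AlphaLISA bead assay after 16 h compound exposure of THP-1 cells; compounds (final up to 57.5 uM) added 1 h before LPS (250 ng/mL) and ATP (1.25 mM) stimulation; lower signal means less secretion.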
TDP1 cell CPT = qHTS for Inhibitors of human tyrosyl-DNA phosphodiesterase 1 (TDP1): qHTS in cells in presence of CPT | AID 686979, 2013 | Potency, µM (top dose mostly 46.2 µM), for the others: top-dose activity change, negative = growth inhibition, most hits filed as inhibitors | 420,000 compounds, 12% hits | chicken DT40 Tdp1-/-;hTDP1 cells + 20 nM CPT, ATP luminescence, 48 h; note: potency is the fitted concentration of half-maximal effect; nearly all actives have a fitted effect of over 55% in size
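Chicken DT40 Tdp1-/- cells complemented with human TDP1, 400 cells/well, exposed to compounds plus 20 nM camptothecin for at least 48 h at 37 C; viability read as ATP content by CellTiter-Glo luminescence.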
Gal4-VP16 FLuc = VP16 counterscreen qHTS for inhibitors of ROR gamma transcriptional activity | Drosophila S2 Gal4-VP16 UAS-luciferase, luminescence, 20 h | Potency, µM (highest dose often 53.6 µM), for the others: top-dose activity, negative = inhibition, actives largely listed as inhibitors | 310,000 compounds, 3.5% hits;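 note: Gal4-VP16 expression switched on by copper sulfate through the metallothionein promoter; potency is the fitted concentration of half-maximal effect; nearly all actives have a fitted effect of over 50% in size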
LDHA inh = qHTS assay for inhibitors of human lactate dehydrogenase; L-lactate dehydrogenase A chain (Homo sapiens), P00338; purified LDHA, NADH/diaphorase-resazurin fluorescence; hits give low values; activity change, % (values are at about 110 or 230 µM); 480,000 compounds, 0.15% hits; in the data active = activity change below about -30%; inconclusive = mostly about -25% to -30%;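 note: plate controls were DMSO wells for no effect and wells without enzyme for full effect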
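Resorufin fluorescence (ex540/em590), read at 0 and 20 min after diaphorase/resazurin addition, reports the NADH left after a 5 min room-temperature reaction of 2 nM human LDH5 with 0.06 mM NADH and 0.2 mM pyruvate.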
Active calls of the source: *; ? = inconclusive; / = not tested or not shown; [ ] = dose if it differs, or a comment. Hits are enriched below; roughly 18% of the tested compounds scored in any of these assays. Unless noted, calls come from the whole dose curve; as a rule, active = well fitted curve in the direction sought with a large enough effect; inconclusive = small, poorly fitted or top-dose-only effect, or another doubt; inactive = no such curve, though single readings can be large; an effect the other way counts as inactive or inconclusive. Unless noted, % is set by controls: 0 for no effect and ±100 for the full control effect.

SMILES	RORgamma inh	DT40 TDP1 no CPT	IL-1B inflam inh	TDP1 cell CPT	Gal4-VP16 FLuc	LDHA inh
CCOc1ccccc1C(=O)Nc1ccc(NC(=O)c2ccccc2)cc1	-35.4%[1.91 µM]	-8.6%	4.7	-12.5%	1.8%	1.3
Cc1ccc(OCCC(=O)OCC(=O)N2CCN(S(=O)(=O)c3ccc(Cl)cc3)CC2)cc1	/	?	-58.7*	?	/	-9.9
O=C(NCc1ccco1)C(C(=O)c1ccccc1)n1ccccc1=O (configuration not stated)	-2.3%[10 µM]	?	-0.9	-0.3%	-1.9%	-7.6
Cc1cccc(NC(NC(=O)c2ccc(Cl)cc2)C(Cl)(Cl)Cl)c1 (configuration not stated)	/	/	/	/	/	-20.1
CN1CCN(c2ccc(NC(=O)COc3ccc(Br)cc3Br)cn2)CC1	/	/	/	/	/	-2.9
C=CC[C@H](c1ccc(F)cc1)N(CC(C)C)S(=O)(=O)C=C	/	11.2µM*	/	?	/	/
CCOC(=O)C1CCCCN1C(=O)CCc1nnc(-c2ccc3c(c2)OCO3)o1 (configuration not stated)	/	-24.7%	0.7	-23.7%	/	-0.4
CC(=O)N1c2c(cc(Br)cc2S(=O)(=O)N2CCN(c3ccccc3)CC2)CC1C (configuration not stated)	/	16.4µM*	/	23.1µM*	/	-4.7
C/C(=N/Nc1ccc(S(N)(=O)=O)cc1[N+](=O)[O-])c1ccc(C#N)cc1	/	/	/	/	/	2.4
COc1ccccc1-c1ccc2ncnc(N(C)Cc3ccco3)c2c1	14.2%	?	/	?	?	/
CCOc1ccc(-n2cc(-c3ccccc3)c3c(N4CCN(c5ccccc5OC)CC4)ncnc32)cc1	/	16.4µM*	/	11.6µM*	/	-9.6
COc1ccc(-c2nc(N)nc(N)n2)c(O)c1	/	16.4µM*	-24.2	14.6µM*	/	-3.2
COc1cc(NC(=O)c2ccnc(N)c2)cc(C(=O)Nc2cccc(C(F)(F)F)c2)c1	-13.4%	20.6µM*	-18.5	23.1µM*	-1.9%	0.8
CC(c1nc(N)nc(N(C)C)n1)N(C)CCOc1ccc(Cl)cc1 (configuration not stated)	/	/	/	/	/	2.2
CCN(CC)Cc1ccccc1CNC(=O)c1nn(C)c(=O)c2ccccc12	/	/	/	/	/	-9.8
O=C(CN(C1CC1)S(=O)(=O)c1ccc(S(=O)(=O)N2CCCCCC2)cc1)Nc1ccccc1	-17.7%	-25.2%	12.5	-8.9%	-8.3%	-6.8
O=C(O)C1CCN(S(=O)(=O)c2ccc(Cl)c(Cl)c2)CC1	/	/	/	/	/	-7.4
COc1ccc(/C=C\C(=O)O[C@@H]2C(O)C(O[C@@H]3OC(C)[C@H](O[C@@H]4OCC(O[C@H]5O[C@H](CO)[C@@H](O)C(O)C5O)C(O)C4O)C(O)C3O)[C@H](OC(=O)[C@]34CCC(C)(C)C[C@@H]3C3=CCC5[C@@]6(C)CC(O)C(O[C@@H]7OC(CO)C(O)[C@H](O)[C@H]7O)[C@@](C)(C(=O)O)C6CC[C@@]5(C)[C@]3(CO)CC4)O[C@H]2C)cc1 (some centres not stated)	/	5.17µM*	-97.2*	3.66µM*	/	-3.4
Clc1cc(Cl)c(N/N=C/c2ccccc2I)c(Cl)c1	/	/	/	/	/	1.5
O=c1oc2ccccc2cc1-c1nc(-c2ccccc2Cl)no1	/	/	/	/	/	6.2
Cc1ccc2nc(-c3ccccn3)cc(C(=O)NCCc3ccc(F)cc3)c2c1	10µM*	20.6µM*	15.0	?	-7.0%	0.1
O=C(C(Sc1nnc(-c2ccncc2)n1-c1ccc(Cl)cc1)c1ccccc1)N1CCCC1 (configuration not stated)	/	/	/	/	/	-3.4
O=C(NCCc1ccccc1)c1cc(-c2ccccc2)c(N2CCOCC2)s1	/	16.4µM*	?	?	/	1.7
CC(=O)N1CCC2(CC1)CN(c1cccc(-c3ccccc3)c1)C2	20.1%	?	/	-26.1%	12.6µM*	/

Compound activity as filed in PubChem BioAssay.
